Results published in PubChem BioAssay (EPA / NIEHS).
Active and inactive are the calls of the source. The calls were made as follows: active = hit-call score of the fitted dose curve at least 0.9, where 1 is the maximum; inactive = score below 0.9.

assay: ATG_VDRE_CIS: Attagene CIS-FACTORIAL HepG2 Assay for human Vitamin D Receptor Element (VDRE) (AID 2282968); conditions: HepG2 VDRE cis-reporter transcription, actives raise or lower the signal
Protocol: ATG_CIS is a cell-based, multiplexed-readout assay that uses HepG2, a human liver cell line, with measurements taken at 24 hours after chemical dosing in a 24-well plate.ATG_VDRE_CIS is one of 52 assay component(s) measured or calculated from the ATG_CIS assay. It is designed to make measurements of mRNA induction, a form of inducible reporter, as detected with fluorescence intensity signals by Reverse transcription polymerase chain reaction (RT-PCR) and Capillary electrophoresis technology.Data from the assay component ATG_VDRE_CIS was analyzed into 1 assay endpoint. This assay endpoint, ATG_VDRE_CIS, was analyzed with bidirectional fitting relative to DMSO as the negative control and baseline of activity. Using a type of inducible reporter, measures of mRNA for gain or loss-of-signal activity can be used to understand the reporter gene at the transcription factor-level as they relate to the gene VDR. Furthermore, this assay endpoint can be referred to as a primary readout, because this assay has produced multiple assay endpoints where this one serves a reporter gene function. To generalize the intended target to other relatable targets, this assay endpoint is annotated to the nuclear receptor intended target family, where the subfamily is non-steroidal.
Human liver HepG2 cells are transiently transfected with multiple reporter transcription units (MRTUs) in 6-well plates using FuGene 6 reagent (Roche; 3 ml FuGene/1 mg DNA). The MRTU constructs are regulated by a cis-regulating element (promoter). […] A major difference between the CIS and TRANS system is that in CIS activities of endogenous TFs are measured, whereas the TRANS assay evaluates changes in activities of exogenous, chimeric NR-Gal4 proteins. […] At the end of 24 hour incubation, total RNA was isolated using TriZol reagent (Invitrogen). The isolated RNA is then reverse-transcribed using oligo(dT) primer and Mo-MLV reverse transcriptase (Invitrogen) with DNAse I (Ambion) treatment for 30 min. The one-tenth of the produced cDNA was amplified by PCR using Taq DNA polymerase (Invitrogen) and two reporter sequence-specific primers. The PCR products were fluorescently labeled by primer extension with 6-arboxyfluorescein (6-FAM) 5'-labeled reporter sequence-specific primer (2 min at 95 C, 20 s at 68 C and 10 min at 72 C) and these products were digested with 5U of HpaI (New England Biolabs) for 2h at 37 C. The fragments were purified using Qiaquick PCR columns (Qiagen), analyzed on an ABI 3130xL genetic analyzer (Applied Biosystems) with peak positions identified by using a set of X-rhodamine (ROX)-labeled MapMarker1000 molecular weight standards (BioVentures). The raw capillary electrophoresis data was processed using Attagraph software (Attagene).

Compound	outcome	AC50
O=C1c2ccccc2C(=O)c2cc(S(=O)(=O)O)ccc21	inactive	
N#CC1(N)CCCCC1	inactive	
CCCCCCCOC(=O)c1ccc(O)cc1	inactive	
Oc1ccc(-c2ccccc2)c(Cl)c1		33.4 µM (active)
CCCCC/C=C\C/C=C\CCCCCCCC(=O)O	inactive	
CC(CCC(=O)O)(c1ccc(O)cc1)c1ccc(O)cc1	inactive	
CC(=O)C(C)C	inactive	
O=C(O)CC(C(=O)O)S(=O)(=O)O (stereo not given)	inactive	
c1ccc2sc(SSN3CCOCC3)nc2c1	inactive	
CCC(C)C(=O)OC (stereo not given)	inactive	
CCCCCCCCC(CO)CCCCCC (stereo not given)	inactive	
CC=C(C)C=CC=C(C)C		27.7 µM (active)
CC(C)C(=O)OCCOc1ccccc1	inactive	
CC(=O)CCC1=C(C)CCCC1(C)C	inactive	
Cc1c(C(=O)c2c[nH]n(C)c2=O)ccc(S(C)(=O)=O)c1C1=NOCC1	inactive	
CC(C)c1cccc(C(C)C)c1N	inactive	
CCCCCC1=CCCC1=O	inactive	
CCCCOC(=O)C(C)CC (stereo not given)	inactive	
O=c1c(O)c(-c2ccc(O)cc2O)oc2cc(O)cc(O)c12	inactive	
CCCCCOC(=O)CCCCC	inactive	

Compound	outcome	AC50
Oc1c(Cl)cc(Cl)c(Cl)c1Cl		59.8 µM (active)
C=CC(C)(O)CC/C=C(\C)CC (stereo not given)	inactive	
CCOC(=O)C1=NOC(c2ccccc2)(c2ccccc2)C1	inactive	
C=C(C)C(=O)OCCCCCCCCCCCC	inactive	
CC1=CP(=O)(c2ccccc2)CC1 (stereo not given)	inactive	
C=C[Si](OCCOC)(OCCOC)OCCOC		5.92 µM (active)
CCOC(=O)[C@H](O)[C@@H](O)C(=O)OCC	inactive	
C=Cc1cccc(C)c1	inactive	
CCCCOCCOC(=O)COc1ccc(Cl)cc1Cl	inactive	
CC(C)(O)Cc1ccccc1	inactive	
CCCCCCCO	inactive	
O=C(C=Cc1ccccc1)OCCc1ccccc1		28 µM (active)
CC(C)=CCCC(C)=CC#N	inactive	
CC(c1cc(C(C)(C)C)cc(C(C)(C)C)c1O)c1cc(C(C)(C)C)cc(C(C)(C)C)c1O	inactive	
C[Si](C)(C)N[Si](C)(C)C	inactive	
NNS(=O)(=O)c1ccc(Oc2ccc(S(=O)(=O)NN)cc2)cc1	inactive	
CCc1cccc(CC)c1	inactive	
COc1ccc(C(=O)/C(Br)=C\C(=O)O)cc1		35.7 µM (active)
CCCCCCCCCCCC(C)=O	inactive	
Clc1cc(Cl)c(Cl)c(Cl)c1Cl		56.2 µM (active)
